Source: ChEMBL document CHEMBL1157539, “Thousands of chemical starting points for antimalarial lead identification” (Nature, 2010)
“And” between values parts separate entries of the source, which are not always exact repeats. Equal values may be shown once.

Test system: HepG2
Test: GSK_TCMDC: Percent inhibition of human HepG2 cell line. Test compounds present at 10uM.
Type: functional

Compound | Inhibition
O=C(/C=C/c1ccc(Cl)cc1)NC1CCC(CN2CCC(c3c[nH]c4ccccc34)CC2)CC1 (centres undefined) | 40% and 39%
O=P(O)(O)Oc1c(Br)cc(Br)cc1-c1cc(Br)cc(Br)c1O [BROMOFENOFOS] | 10%
O=C(/C=C/c1ccc(Cl)c(Cl)c1)NC1CCC(N2CCC(c3c[nH]c4ccc(O)cc34)CC2)CC1 (centres undefined) | 10%
Oc1ccc(Cl)cc1CN1CCC(CCOC(c2ccccc2)c2ccc(Cl)cc2)CC1 (centres undefined) | 32%
O=C(NC1CCC(CN2CCC(c3c[nH]c4ccccc34)CC2)CC1)c1cc(-c2cccc(Cl)c2)n(-c2ccc(Cl)cc2Cl)n1 (centres undefined) | 53%
CCCCCC(C)C(C)c1cc(O)c2c(c1)OC1(C(C)C)CC(O)C(C)C2C1 (centres undefined) | 1%
CC(=O)Nc1ccc(OCCN(CC(F)(F)F)c2ccc(C#N)cc2C(F)(F)F)cc1 | 0%
COc1ccc(F)cc1-c1csc(N(c2ccc(F)cc2)C2CCNCC2)n1.O=C(O)C(F)(F)F | 15%
CC[C@H]1CN2CC[C@H]1C[C@H]2[C@H](O)c1cc(-c2ccc(Cl)c(Cl)c2)nc2ccc(OC)cc12.Cl | 17%
COCCNCc1cccc(-c2cccc(CN(C(=O)Nc3ccccc3)C3CCN(Cc4ccccc4)CC3)c2)c1.O=C(O)C(F)(F)F | 28%
CN1CCC(O)(c2ccc(Br)cc2)C(C(O)c2ccc(Br)cc2)C1.CS(=O)(=O)O (centres undefined) | 28%
CN1CCC(N(C)c2nccc(N3CCN(Cc4cncn4Cc4ccccc4)CC3)n2)CC1 | 15%
COC(C(=O)OCCC1CCCN1C)(c1ccccc1)C1CCCCC1 (centres undefined) | 3%
OC(CNCc1ccccc1OC(F)F)c1cccc(C(F)(F)F)c1 (centres undefined) | 2%
COC(=O)c1ccc(CC(C)NCC(O)c2cc(Cl)c(N)c(Cl)c2)cc1 (centres undefined) | 0%
O=C(NC1CCC(CN2CCC(c3c[nH]c4ccccc34)CC2)CC1)NC12CC3CC(CC(C3)C1)C2 (centres undefined) | 37%
CC[C@H]1CN2CC[C@H]1C[C@H]2[C@H](O)c1cc(-c2ccccc2C(F)(F)F)nc2ccc(OC)cc12.Cl | 0%
O=C1Nc2cccc3c2C1(CCCCCN1CC=C(c2c[nH]c4ccccc24)CC1)CCC3 (centres undefined) | 2%
COc1ccc2[nH]cc(C3CC4CCC(C3)N4CCC3CCN(C(=O)/C=C/c4ccc(Cl)c(Cl)c4)CC3)c2c1 (centres undefined) | 38%
CC[C@H]1CN2CC[C@H]1C[C@H]2[C@H](O)c1cc(-c2ccccc2F)nc2ccc(OC)cc12.Cl | 13%

Compound | Inhibition
CC(C)CNCc1cccc(-c2cccc(CN(C(=O)NC3CCCCC3)C3CCN(Cc4ccccc4)CC3)c2)c1.O=C(O)C(F)(F)F | 32%
COCC(=O)N(Cc1cccc(-c2ccc(CNCCc3ccccc3)cc2)c1)C1CCN(Cc2ccccc2)CC1.O=C(O)C(F)(F)F | 44%
COC(=O)/C=C/c1ccc(CC(C)NCC(O)c2cccc(Cl)c2)cc1 (centres undefined) | 2%
O=C(NC1CCN(CC2(c3ccc(Cl)cc3)CCC2)CC1)c1cc[nH]n1 | 0%
O=C(NC1CCC(CN2CCC(c3c[nH]c4ccccc34)CC2)CC1)[C@H]1Cc2ccccc2CN1 (some centres undefined) | 29%
CCOc1ccc2nccc([C@@H](O)[C@@H]3C[C@@H]4CCN3C[C@@H]4CC)c2c1 [ETHYLHYDROCUPREINE] | 1%
CNCCCCCCOc1ccc(CC(C)NCC(O)c2cccc(C(F)(F)F)c2)cc1.Cl (centres undefined) | 99%
Cn1cc(CN2CCC(CCOC(c3ccccc3)c3ccccc3)CC2)cn1 | 27%
COc1cccc(C(=O)C2CC2CN2CC=C(c3c[nH]c4ccc(OC)nc34)CC2)c1 (centres undefined) | 8%
CC(=O)Nc1ccc2[nH]cc(C3CCN(CC4CCN(C(=O)/C=C/c5ccc(Cl)c(Cl)c5)CC4)CC3)c2c1 | 10%
O=C(NC1CCC(CN2CCC(c3c[nH]c4ccccc34)CC2)CC1)c1ccc(-c2ccccc2[N+](=O)[O-])o1 (centres undefined) | 24%
CC[C@H]1CN2CC[C@H]1C[C@H]2[C@H](O)c1cc(N2CCCC(C(=O)N(CC)CC)C2)nc2ccc(OC)cc12 (some centres undefined) | 0%
Cc1csc(-c2ccc3[nH]cc(C4=CCN(C)CC4)c3c2)n1 | 10%
Cc1ccc(CC(C)NCC(O)c2cccc(C(F)(F)F)c2)cc1F.Cl (centres undefined) | 15%
CN(C(=O)OCc1ccccc1)C1CCC(CCN2CCC3(CC2)C(=O)NCN3c2cccc(C(F)(F)F)c2)(c2ccccc2)CC1 (centres undefined) | 19%
Cc1cc2cc(CNCCc3ccccc3Br)ccc2nc1N.Cl | 31%
C=C[C@H]1CN2CC[C@H]1C[C@H]2[C@H](O)c1cc(/C=C/c2ccc(F)cc2)nc2ccc(OC)cc12.Cl | 25%
CC[C@H]1CN2CC[C@@H]1C[C@H]2[C@H](O)c1cc(-c2c(C)noc2C)nc2ccc(OC)cc12.Cl | 4%
CC(Cc1ccc(NC(=O)CCCc2ccccc2)cc1)NCCc1cccc(Cl)c1.Cl (centres undefined) | 12%
